Where “and” joins values, the source holds several entries; their conditions need not be identical. Identical values can stand only once. Records with an inconclusive call do not appear. Calls of active or inactive are those of the source.
Assay: qHTS drug screen for cell cycle checkpoint inhibitors in PARPi-resistant BRCA-mutant ovarian cancer cell lines. (AID 1963452)
Conditions: PEO1/OlaR viability, CellTiter-Glo luminescence, 96 h; measured here: PEO4 Z-AUC; stronger effect = lower value
Method in brief: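 PEO1, PEO4 and PEO1/OlaR ovarian cancer cells, 600 per well, exposed 96 h at 37C to a dilution series. Viability read by CellTiter-Glo luminescence, normalized to DMSO and empty wells; activity summarized as Z-AUC.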

Compound	Z-AUC
NCC(=O)Nc1ccc(-n2nc(C(F)(F)F)cc2-c2ccc3c(ccc4ccccc43)c2)cc1	-0.389
Cc1c(NC(=O)OC[C@@H]2COCCN2)cn2ncnc(Nc3ccc4c(cnn4Cc4cccc(F)c4)c3)c12	-1.04 and 1.11
COc1ccc(CC2c3cc(OC)c(OC)cc3CC[N+]2(C)CCC(=O)OCCCCCOC(=O)CC[N+]2(C)CCc3cc(OC)c(OC)cc3C2Cc2ccc(OC)c(OC)c2)cc1OC (centres undefined)	0.213
Cc1cnc(-c2cnc(NCCNc3ccc(C#N)cn3)nc2-c2ccc(Cl)cc2Cl)[nH]1	0.844
CS(=O)(=O)c1ccc(-c2cnc(N)c(C(=O)Nc3ccccc3)n2)cc1	-1.14
COc1cc(C(=O)NS(=O)(=O)c2ccccc2C)ccc1Cc1cn(C)c2ccc(NC(=O)OC3CCCC3)cc12	1.3
COC(=O)Nc1ccc(-c2nc(N3CCOCC3)c3cnn(C4CCN(Cc5cccnc5)CC4)c3n2)cc1	-0.944
COc1ccc2c(OCc3nnc4ccc(-c5ccccc5)nn34)ccnc2c1	0.516
CCCn1c(=O)c2[nH]c(-c3cnn(Cc4cccc(C(F)(F)F)c4)c3)nc2n(CC)c1=O	1.33

Assay: qHTS for identification of novel therapeutic agents for treatment of microphthalmiaassociated transcription factor (MiT) renal cell carcinoma (RCC) (AID 1963991); note: potency is the fitted concentration of half-maximal effect
Conditions: TFE3-RCC UOK109 viability, CellTiter-Glo, 48 h; active = Z-AUC below -0.8 in all three lines
Method in brief: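 Three TFE3-fusion RCC lines (UOK109, UOK124, UOK145), 500 cells/well in complete medium, were treated with MIPE 4.0 compounds for 48 hours at 37 C. Viability was by CellTiter-Glo luminescence, normalized to DMSO (100%) and empty wells (0%); curves fitted over 11 concentrations.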

Compound	Potency
CC(C)(O)c1cc2nc(-c3cnc(N)nc3)nc(N3CCOCC3)c2s1	33.2 nM (active)
CN[C@H]1CCc2cc(OC)c(OC)c(OC)c2-c2ccc(OC)c(=O)cc21	3.72 nM (active)
CN1CC[C@@H](c2c(O)cc(O)c3c(=O)cc(-c4ccccc4Cl)oc23)[C@@H](O)C1	118 nM (active)
Cc1[nH]c2ccccc2c1CCNCc1ccc(C=CC(=O)NO)cc1	418 nM (active)
CC(C)[C@H](C(=O)Nc1ccc(C(=O)NO)cc1)c1ccccc1	1870 nM (active)
COC(=O)Nc1nc2ccc(C(=O)c3ccc(F)cc3)cc2[nH]1	1870 nM (active)
COc1c(OCCCN2CCOCC2)ccc2c3n(c(=NC(=O)c4cnc(N)nc4)nc12)CCN3	40.7 nM (active)
Cc1c(NC(=O)OC[C@@H]2COCCN2)cn2ncnc(Nc3ccc4c(cnn4Cc4cccc(F)c4)c3)c12	118 nM (active)

Same assay, conditions: TFE3-RCC UOK109 viability, CellTiter-Glo, 48 h; measured here: UOK109 Z-AUC; stronger effect = lower value

Compound	z-score
CC(C)(O)c1cc2nc(-c3cnc(N)nc3)nc(N3CCOCC3)c2s1	-2.49
CN[C@H]1CCc2cc(OC)c(OC)c(OC)c2-c2ccc(OC)c(=O)cc21	-2.54
O=C(C=Cc1c(C(=O)O)[nH]c2cc(Cl)cc(Cl)c12)Nc1ccccc1	0.0645
CN1CC[C@@H](c2c(O)cc(O)c3c(=O)cc(-c4ccccc4Cl)oc23)[C@@H](O)C1	-2.54
Cc1[nH]c2ccccc2c1CCNCc1ccc(C=CC(=O)NO)cc1	-1.86
COc1cccc(Nc2c(C(N)=O)cnc3c(C)cc(S(=O)(=O)c4cccc(C(=O)N(C)C)c4)cc23)c1	1.38
CC(C)[C@H](C(=O)Nc1ccc(C(=O)NO)cc1)c1ccccc1	-1.43
CN(C)c1nc(Cc2ccc(NC(=O)c3ccc4ccccc4c3)cc2)nc(Cl)c1CC(=O)O	0.743
COC(=O)Nc1nc2ccc(C(=O)c3ccc(F)cc3)cc2[nH]1	-1.13
Nc1ccc(S(=O)(=O)Nc2ncccn2)cc1	-0.287
CC(O)C1C(=O)N2C(C(=O)O)=C(SC3CNC(C(=O)N(C)C)C3)C(C)C12 (centres undefined)	0.648
COc1c(OCCCN2CCOCC2)ccc2c3n(c(=NC(=O)c4cnc(N)nc4)nc12)CCN3	-1.18
Cc1c(NC(=O)OC[C@@H]2COCCN2)cn2ncnc(Nc3ccc4c(cnn4Cc4cccc(F)c4)c3)c12	-1.82
COc1ccc(CC2c3cc(OC)c(OC)cc3CC[N+]2(C)CCC(=O)OCCCCCOC(=O)CC[N+]2(C)CCc3cc(OC)c(OC)cc3C2Cc2ccc(OC)c(OC)c2)cc1OC (centres undefined)	1.41
CS(=O)(=O)c1ccc(-c2cnc(N)c(C(=O)Nc3ccccc3)n2)cc1	0.172
CCCn1c(=O)c2[nH]c(-c3cnn(Cc4cccc(C(F)(F)F)c4)c3)nc2n(CC)c1=O	0.85

Same assay, conditions: TFE3-RCC viability, CellTiter-Glo, 48 h; measured here: UOK124 Z-AUC; stronger effect = lower value

Compound	z-score
CC(C)(O)c1cc2nc(-c3cnc(N)nc3)nc(N3CCOCC3)c2s1	-0.824
CN[C@H]1CCc2cc(OC)c(OC)c(OC)c2-c2ccc(OC)c(=O)cc21	-2.9
O=C(C=Cc1c(C(=O)O)[nH]c2cc(Cl)cc(Cl)c12)Nc1ccccc1	0.537
CN1CC[C@@H](c2c(O)cc(O)c3c(=O)cc(-c4ccccc4Cl)oc23)[C@@H](O)C1	-1.53
Cc1[nH]c2ccccc2c1CCNCc1ccc(C=CC(=O)NO)cc1	-3.24
COc1cccc(Nc2c(C(N)=O)cnc3c(C)cc(S(=O)(=O)c4cccc(C(=O)N(C)C)c4)cc23)c1	0.911
CC(C)[C@H](C(=O)Nc1ccc(C(=O)NO)cc1)c1ccccc1	-1.8
CN(C)c1nc(Cc2ccc(NC(=O)c3ccc4ccccc4c3)cc2)nc(Cl)c1CC(=O)O	0.693
COC(=O)Nc1nc2ccc(C(=O)c3ccc(F)cc3)cc2[nH]1	-1.2
Nc1ccc(S(=O)(=O)Nc2ncccn2)cc1	0.624
CC(O)C1C(=O)N2C(C(=O)O)=C(SC3CNC(C(=O)N(C)C)C3)C(C)C12 (centres undefined)	0.116
COc1c(OCCCN2CCOCC2)ccc2c3n(c(=NC(=O)c4cnc(N)nc4)nc12)CCN3	-2.73
Cc1c(NC(=O)OC[C@@H]2COCCN2)cn2ncnc(Nc3ccc4c(cnn4Cc4cccc(F)c4)c3)c12	-1.81
COc1ccc(CC2c3cc(OC)c(OC)cc3CC[N+]2(C)CCC(=O)OCCCCCOC(=O)CC[N+]2(C)CCc3cc(OC)c(OC)cc3C2Cc2ccc(OC)c(OC)c2)cc1OC (centres undefined)	1.48
CS(=O)(=O)c1ccc(-c2cnc(N)c(C(=O)Nc3ccccc3)n2)cc1	0.911
CCCn1c(=O)c2[nH]c(-c3cnn(Cc4cccc(C(F)(F)F)c4)c3)nc2n(CC)c1=O	0.351
